A selection: hits, their analogues and other compounds. The true share with any hit is near 5.4%.
CSC inhib: blocks cancer stem cells; cancer stem cell-like cells viability, luminescence; inhibition, % at 7.5 µM; 1.1% of 300,000 active; in the data active means inhibition above about 75%; inconclusive means no clear call, values can overlap the other calls; tested in HMLE shEcad cells
SKKanGAS inh: inhibitors of SKKanGAS S. pyogenes growth in kanamycin (SK-promoter or general growth effect); 1.3% of 300,000 active; inhibition, % at 7.5 µM; BacTiter-Glo, 6 h;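 active means mean replicate score, as percent of positive control median, at least 50; inconclusive means mean below 50 but one replicate at or above 50; inactive means mean and every replicate below 50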;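 further: strain carries kanamycin resistance gene driven by streptokinase promoter and grows in 40 µg/ml kanamycin; loss of luminescence reflects streptokinase promoter inhibition or plain growth inhibition; 0% = median of DMSO wells and 100% = positive control at its reference dose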
Calb FLC: affects C. albicans growth with fluconazole; C. albicans CaCi-2 (fluconazole-resistant clinical isolate) + fluconazole, Alamar Blue growth, 48 h; growth inhibition, % (no concentration beside the values); 0.57% of 300,000 active;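 active means growth inhibition above about 58% in most replicates, limit read from the data, passing the limit was not always enough; inconclusive means exactly half the replicates above a set limit; inactive means most replicates below a set limit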;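 further: all wells also contain fluconazole at 8 µg/ml as a sub-toxic cotreatment; 0% = median of DMSO wells and 100% = median of geldanamycin control wells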
Mdm2-MdmX inh: disrupts the human Mdm2-MdmX interaction | 3% of 330,000 active | SaOS-2 split-luciferase Mdm2/MdmX complementation, luminescence | O15151+Q00987 | inhibition, % at 8 µM;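 active means inhibition of at least 50% at 8 µM in the primary screen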
Target sequence (O15151 whole entry, looked up): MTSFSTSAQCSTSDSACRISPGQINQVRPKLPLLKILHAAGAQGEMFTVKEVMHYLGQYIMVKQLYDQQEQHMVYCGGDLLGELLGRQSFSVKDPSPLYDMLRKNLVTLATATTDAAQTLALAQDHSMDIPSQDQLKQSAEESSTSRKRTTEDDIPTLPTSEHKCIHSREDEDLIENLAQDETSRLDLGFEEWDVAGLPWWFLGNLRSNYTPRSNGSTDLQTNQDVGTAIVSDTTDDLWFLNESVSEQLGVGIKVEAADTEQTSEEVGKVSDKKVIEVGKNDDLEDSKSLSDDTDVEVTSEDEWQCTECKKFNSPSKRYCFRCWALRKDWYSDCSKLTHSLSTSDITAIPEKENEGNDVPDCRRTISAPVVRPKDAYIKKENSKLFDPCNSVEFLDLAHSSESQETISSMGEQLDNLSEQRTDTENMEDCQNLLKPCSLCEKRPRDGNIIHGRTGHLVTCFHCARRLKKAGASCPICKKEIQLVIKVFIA
Target sequence (Q00987 whole entry, looked up): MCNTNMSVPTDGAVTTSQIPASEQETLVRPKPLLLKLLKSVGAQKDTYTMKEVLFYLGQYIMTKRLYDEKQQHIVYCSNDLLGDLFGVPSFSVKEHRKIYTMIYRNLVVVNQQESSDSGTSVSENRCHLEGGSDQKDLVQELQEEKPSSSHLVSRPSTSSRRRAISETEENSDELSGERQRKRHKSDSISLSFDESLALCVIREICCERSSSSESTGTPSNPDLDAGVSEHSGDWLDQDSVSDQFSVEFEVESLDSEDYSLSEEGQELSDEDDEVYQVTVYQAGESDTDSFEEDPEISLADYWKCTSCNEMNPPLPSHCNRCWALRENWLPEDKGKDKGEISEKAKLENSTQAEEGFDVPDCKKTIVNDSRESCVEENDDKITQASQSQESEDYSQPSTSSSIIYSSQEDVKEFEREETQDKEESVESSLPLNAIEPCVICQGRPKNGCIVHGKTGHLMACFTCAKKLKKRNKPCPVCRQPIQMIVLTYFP
MPTP inh: permeability transition pore inhibition; isolated mouse mitochondria, Ca2+ swelling absorbance, 30 min; inhibition, % at 10 µM; 1.4% of 360,000 active; AID 602449;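 active means inhibition of 50% or more, scaled per plate between neutral and stimulator controls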;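 further: 0% = DMSO wells given calcium and 100% = 1 mM EGTA wells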
Beta cell apopt: beta cell apoptosis inhibition. AID 435005. protection from apoptosis, % (test concentration not listed). 0.8% of 300,000 active. INS-1E cytokine-induced death, ATP luminescence, 48 h; percent of positive-control rescue, neutral wells zero;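 active means Every replicate reaches about 75%, or at least half do and their mean reaches it too, limit read from the data; inconclusive means At least half of replicates reach the limit but their mean does not; inactive means Under half of replicates reach the limit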;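 further: 0% = cytokine-treated negative control wells and 100% = positive control rescue; higher means more ATP so stronger rescue from cytokine killing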
Mdm2-MdmX conf: human Mdm2/MdmX binding inhibition, confirmed; shares compounds with Mdm2-MdmX inh; luminescent assay; inhibition, % at 8 µM; 55% of 10,000 active; AID 489028; in the data active means inhibition above about 40%
Full FLuc ctr: inhibits full-length luciferase, flagging false Mdm2/MdmX hits. shares compounds with Mdm2-MdmX inh. SaOS-2 full-length luciferase counterscreen, luminescence. inhibition, % at 8 µM. 77% of 6,200 active. AID 504607;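 active means mean inhibition at 8 µM reaching about 37%, which flags the compound as non-specific, limit read from the data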;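 further: p53-null SaOS-2 cells with luciferase driven by a doxycycline-inducible promoter; compound on cells about two nights before reading with doxycycline added after day one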
The depositor's hits bear a star; ? = inconclusive; . = no result shown.

SMILES | CSC inhib | SKKanGAS inh | Calb FLC | Mdm2-MdmX inh | MPTP inh | Beta cell apopt | Mdm2-MdmX conf | Full FLuc ctr
O=C(NCC(c1ccco1)N1CCc2ccccc21)C(=O)Nc1ccc(F)cc1F (configuration not stated) | 59.9 | 4.3 | 27.9 | 52.3* | -2.8 | -2.7 | 72.5* | 64.5*
CC(C)(C)c1cc(C(=O)N/N=C/c2ccccc2O)n(-c2ccccc2)n1 | 116.9* | 73.3* | -9.5 | 70.1* | 3.6 | 85.1* | 77.0* | 28.9
Cc1cc(C)nc(NC(N)=NCCc2c[nH]c3ccccc23)n1 | -2.5 | ? | 11.2 | 72.3* | 0.9 | -2.6 | 51.9* | 54.4*
O=C(N/N=C/c1cccs1)c1cccc(NC(=O)c2ccc(Cl)cc2)c1 | ? | 4.0 | 16.6 | 57.0* | . | 67.2 | 2.9 | .
CC(C)c1ccc(NC(=O)[C@H]2CSCN2C(=O)[C@@H]2CCC(=O)N2)cc1 | -0.9 | -2.8 | 8.9 | 24.1 | -0.4 | -3.0 | . | .
Cc1ccc(Cl)cc1N1CCN(C(=O)c2noc(C)c2[N+](=O)[O-])CC1 | . | 7.5 | 9.9 | 75.1* | -0.9 | . | 75.7* | 59.5*
O=C(Cc1csc(Nc2nc(=S)[nH]c3ccccc23)n1)N1CCN(c2cccc(C(F)(F)F)c2)CC1 | 70.4 | 12.7 | 7.0 | 69.0* | 0.3 | -2.7 | 15.3 | .
Cc1ccc(S(=O)(=O)N(C)CC(=O)NCCCc2ccccc2)cc1 | -19.8 | -0.1 | 1.8 | 8.9 | 2.0 | 0.9 | . | .
CCCOc1ccccc1C1CC(=O)NC2=C1C(=O)CCC2 (configuration not stated) | 52.3 | 1.5 | 7.5 | 58.3* | -2.0 | 4.8 | 56.0* | 48.3*
O=C(Nc1cccc(S(=O)(=O)N2CCCCCC2)c1)C1=COCCO1 | -7.5 | . | -4.9 | -0.2 | -2.0 | -1.8 | . | .
CN(C(=O)CSc1nnnn1-c1ccc(Cl)cc1)C1CCS(=O)(=O)C1 (configuration not stated) | -37.0 | . | . | 13.3 | -2.8 | -13.1 | . | .
COc1ccc(NC(=O)C23CC4CC(C2)CC(c2ccccc2)(C4)C3)c(OC)c1 | 15.0 | 26.0 | 4.9 | -1.9 | 3.6 | -2.9 | . | .
CN1CCN(Cc2c(C(=O)N/N=C/c3cccc(Br)c3)nnn2-c2nonc2N)CC1 | -7.1 | 10.0 | 12.2 | 83.8* | 0.5 | 7.8 | 5.6 | .
O=C1C2C3C=CC(C3=C(c3ccccc3)c3ccccc3)C2C(=O)N1Cc1ccccc1 (configuration not stated) | 19.0 | -7.7 | -1.4 | 79.2* | -3.2 | 7.4 | -3.1 | .
COc1ccccc1Nc1nc(N)nc(CCl)n1 | -6.0 | -2.1 | -15.9 | 71.8* | 1.5 | -12.3 | 68.5* | 54.4*
CC1CCN(Cc2c(C(=O)N/N=C/c3ccccc3O)nnn2-c2nonc2N)CC1 | . | 14.1 | 6.7 | 68.7* | -0.9 | 95.4* | 79.9* | 32.5
Cc1nc2c3cc(F)ccc3n(Cc3ccccc3)c2s1 | 118.4* | 8.6 | -11.6 | 53.0* | 2.0 | 100.5* | 55.0* | 68.6*
CCOc1cc(NC(=O)c2ccco2)c(OCC)cc1NC(=O)COc1ccccc1C | 9.8 | -1.6 | 7.9 | 99.4* | -1.1 | 3.2 | 35.4 | 33.4
N#Cc1ccc(Cl)cc1NC(=O)CNCc1cccs1 | 6.0 | -7.4 | 0.2 | 17.1 | -0.1 | -0.4 | . | .
COC(=O)C1=C(C)N(Cc2ccccc2)C(=NCc2cc(OC)c(OC)c(OC)c2)N[C@H]1c1cccc(F)c1 | -2.2 | 7.5 | -4.9 | 62.4* | 3.5 | -3.7 | 21.7 | .
O=C(CN(CC1CCCO1)C(=O)CNS(=O)(=O)c1ccc(Cl)cc1)NCC1CCCO1 (configuration not stated) | -10.8 | -2.7 | -0.6 | 15.4 | -1.1 | . | . | .
Clc1ccc(CN(Cc2ccccc2)C(c2cccs2)c2nnnn2C2CCCC2)cc1 (configuration not stated) | 18.7 | 6.0 | -4.3 | -3.7 | 1.6 | 8.2 | . | .
COc1cc(/C=C/C(=O)c2ccc3c(c2)OCCO3)cc(OC)c1OC | 44.6 | 3.4 | 19.2 | 66.5* | -0.6 | -20.5 | 46.1* | 66.3*
S=C(c1ccco1)N1CCOCC1 | . | . | . | . | -0.5 | . | . | .
CC(=O)/C(C#N)=C1\NC(=O)C(Cc2ccc(C)c(Cl)c2)S1 (configuration not stated) | 45.4 | 21.6 | 5.9 | 79.4* | 17.6 | -5.7 | 78.1* | 31.8
SMILES | CSC inhib | SKKanGAS inh | Calb FLC | Mdm2-MdmX inh | MPTP inh | Beta cell apopt | Mdm2-MdmX conf | Full FLuc ctr
CN(C)c1nc2c(c(=O)[nH]c(=O)n2C)n1CCOc1ccccc1 | -10.7 | -1.5 | -4.3 | 13.1 | 0.3 | -4.6 | . | .
CCN(CC)c1ccc(/C=N/NC(=O)OC)c(O)c1 | -8.6 | -2.4 | 1.0 | -17.0 | 0.8 | -10.3 | . | .
Cc1nnc(SCCC(=O)Nc2ccc(F)cc2)s1 | -4.1 | -4.9 | 5.8 | -24.7 | -1.3 | -11.2 | . | .
COc1ccc(NC(=S)NCc2ccccn2)cc1OC | -13.4 | -5.0 | 14.2 | -10.4 | 2.4 | -2.5 | . | .
COc1cc(/C=N\NC(=O)c2ccc(Cn3nc([N+](=O)[O-])c(Cl)c3C)o2)ccc1O | -2.8 | 3.4 | -7.7 | 32.9 | 1.4 | 12.0 | . | .
COCCn1c(SCC(=O)Nc2ccc(NC(C)=O)cc2)nc2c([nH]c3ccccc32)c1=O | -0.2 | -2.4 | . | 8.8 | -0.3 | 2.0 | . | .
COc1ccc(-c2nc(NC(=O)c3ccc(OCC(=O)Nc4ccc(F)cc4)c(OC)c3)sc2C)cc1 | 10.4 | 14.3 | -0.1 | 60.8* | -0.8 | -4.3 | 45.6* | 58.1*
COC(=O)c1c(-c2ccc3ccccc3c2)csc1NC(=O)Cc1ccc(OC)c(OC)c1 | -2.0 | -4.3 | 25.6 | 55.3* | 3.8 | -6.1 | 54.0* | 57.2*
CCOC(=O)C(CC)/C(C)=N\NC(=O)c1ccccc1O (configuration not stated) | 41.1 | -3.0 | ? | 67.8* | -7.6 | 33.3 | 49.8* | 76.8*
CCOC(=O)C1=C(O)C(=O)N(Cc2cccnc2)C1c1ccc(C)cc1 (configuration not stated) | . | 0.1 | 5.3 | -21.5 | -2.0 | -1.7 | . | .
CCOc1cc(C#N)ccc1OCC(=O)NNC(=O)CC1CCS(=O)(=O)C1 (configuration not stated) | . | . | . | 36.3 | -0.6 | . | . | .
COc1ccc(C(=O)C(CN2CCOCC2)c2ccccc2)cc1 (configuration not stated) | 50.0 | 9.9 | 3.4 | 79.5* | -1.7 | -36.1 | 80.8* | 27.4
O=C(CSc1nc2ccccc2n1-c1ccccc1)Nc1ncc(Cl)cc1Cl | 45.7 | 7.0 | 21.9 | 87.6* | 0.1 | 0.0 | 81.0* | 22.4
Cc1nc2ccccc2n1CCOc1ccccc1 | 12.4 | 2.1 | 1.9 | -34.8 | 1.1 | 0.0 | . | .
CC(C)(C)C(=O)Cn1c(=N)n(Cc2ccccc2)c2ccccc21 | 3.0 | 5.3 | 1.2 | 8.5 | -6.4 | 3.9 | . | .
COc1ccc(NC(C)=O)cc1S(=O)(=O)Nc1ccc(S(=O)(=O)N2CCCCC2)cc1 | -11.2 | . | . | -4.6 | 0.4 | -7.0 | . | .
Cc1c(C)n(Cc2ccccc2)c2ncnc(NCCO)c12 | -9.0 | -1.2 | -6.3 | 5.9 | -0.3 | -2.8 | . | .
Cc1ccc(-c2[nH]ncc2/C=N/n2c(COc3ccccc3)nc3ccccc3c2=O)cc1 | 21.3 | 34.1 | 2.2 | 82.4* | -1.3 | 41.4 | 45.6* | 55.9*
CCc1ccc(/C=N/NC(=O)c2cc(-c3ccccc3OC)nc3ccccc23)s1 | . | 30.5 | 18.1 | 24.3 | 1.9 | 3.7 | . | .

Bioassay records as filed in PubChem.
